# High-throughput results as filed in PubChem.
# Measles CPE: protection of cells from measles virus. actives 1.5% (n = 140,000). Measles virus-infected cells, CPE protection, absorbance. protection (pct of control), % at 4 µM; in the data active = protection mostly above about 24%, no sharp cut-off; inactive = mostly below about 26%
# Smad3 inh: Smad3 (human) transcription factor binding inhibition; TR-FRET Smad3/Dy647-FoxH1 peptide binding, europium anti-His; inhibition, % at 25 µM; actives 0.29% (n = 88,000); P84022;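 active = compounds that reduce the energy-transfer binding signal between the protein and its labelled peptide by more than half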;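 note: 0% = Smad3 plus labelled peptide maximal FRET and 100% = peptide-only background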
# Target sequence (P84022 whole entry, looked up): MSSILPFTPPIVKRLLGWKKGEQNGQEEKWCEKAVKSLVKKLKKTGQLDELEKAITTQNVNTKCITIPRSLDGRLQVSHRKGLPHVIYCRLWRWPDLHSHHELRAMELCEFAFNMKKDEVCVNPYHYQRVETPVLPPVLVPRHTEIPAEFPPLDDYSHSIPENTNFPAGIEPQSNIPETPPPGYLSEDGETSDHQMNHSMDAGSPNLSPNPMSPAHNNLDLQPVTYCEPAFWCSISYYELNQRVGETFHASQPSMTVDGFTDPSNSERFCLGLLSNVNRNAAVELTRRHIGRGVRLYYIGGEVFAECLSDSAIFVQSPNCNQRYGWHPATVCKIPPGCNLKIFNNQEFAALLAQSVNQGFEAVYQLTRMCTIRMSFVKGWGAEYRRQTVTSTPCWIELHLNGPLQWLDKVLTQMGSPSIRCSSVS
# MT1-MMP txn act: MT1-MMP promoter transcription activation. HT1080 MT1-MMP promoter luciferase reporter, luminescence, overnight; hits give high values. activation factor at 10 µM. actives 0.16% (n = 86,000);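 active = activation factor of at least 2 for MT1-MMP transcription at 10 µM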
# Active calls of the source: *; x = not tested or not shown; [ ] = remark or other dose. This is a sample that favours compounds with a hit; in the whole collection about 1.7% have one here.
SMILES,Measles CPE,Smad3 inh,MT1-MMP txn act
NC(=O)CC(NC(=O)OCc1ccccc1)C(=O)O (stereo not given),23,-2,1
COC(=O)C1=C(O)CSC1=Nc1ccccc1,23,1,1.1
Cc1cc(/C=N/n2cnnc2)c(C)n1-c1ccc(OCc2ccc(Cl)cc2)cc1,48*,49,1.1
Cc1ccc(S(=O)(=O)C2C(=O)N(C)C3(C)CC2c2ccccc2O3)cc1 (stereo not given),8,x,x
CC1(C)CCC(=O)N[C@H]1CC(=O)C[C@@H]1NC(=O)CCC1(C)C,x,-2,x
CC(C)(O)C#Cc1ccccc1C(=O)NC(CC(N)=O)C(=O)O (stereo not given),65*,4,1.1
CNC(=O)COC(=O)[C@@H](Nc1ccc(S(=O)(=O)N2CCOCC2)cc1[N+](=O)[O-])C(C)C,18,x,x
CCOC(=O)N1CCN(CC(O)COc2ccccc2C(C)C)CC1 (stereo not given),7,3,1.2
Cc1cc(SCC(=O)c2cc3ccccc3o2)nc2ccccc12,8,-2,1.2
CC[C@@]1([N+](=O)[O-])C[C@H]2C=C[C@@H]1C2,x,32,x
COc1ccc(/C=N/Nc2snc(SC)c2C#N)cc1OC,44*,2,1.9
CC(=O)Nc1ccc(NC(=O)c2ccc(NS(=O)(=O)c3cc(C(C)(C)C)cc(C)c3C)cc2)cc1,2,x,x
CCSc1nc(-c2cccnc2)ccc1C#N,3,x,x
CCOC(=O)CCCN,x,1,x
Clc1ccc(-c2nnc3sc(Cc4cccs4)nn23)c(Cl)c1,68*,-8,1
CC(C)(C)c1ccc(C2CC2C(=O)N/N=C\c2cc3ccccc3nc2Cl)cc1 (stereo not given),51*,x,x
COc1ccc(CCNS(=O)(=O)c2ccc3c(c2)CC(C)N3C(C)=O)cc1OC (stereo not given),38*,-3,1
COc1cccc(/C=N/NC(=O)c2ccc(COc3ccc(Cl)cc3Cl)o2)c1,52*,x,x
COc1ccc(-n2nc(C(=O)NCC(=O)NCc3ccco3)c3ccccc3c2=O)c(OC)c1,9,-17,0.9
CCOC(=O)c1ccc(NC(=S)N(CCCN2CCCCCC2)Cc2ccco2)cc1,49*,x,x
COc1cccc(OCC(O)CN(CCO)Cc2ccccc2)c1 (stereo not given),32*,x,1
COc1ccc(/C=N/n2c(N)c(S(=O)(=O)c3cccs3)c3nc4ccccc4nc32)cc1OC,32*,-8,1.1
O=C(OC1Cn2c(=O)ccc(=O)n2C1)c1ccccc1,4,x,x
O=C1C(=O)N(O)C2CCCCC2N1O (stereo not given),6,x,x
CC(=O)O[C@H]1CC[C@@]2(C)C(=CC[C@@H]3[C@H]4CC[C@@H]([C@H](C)C(=O)O)[C@]4(C)CC[C@H]32)C1,x,52*,x
SMILES,Measles CPE,Smad3 inh,MT1-MMP txn act
COc1cc(-c2[nH]nc3c2C(c2ccco2)C(C#N)=C(N)O3)cc(OC)c1OC (stereo not given),9,x,x
O=C(COC(=O)c1cccs1)NCc1ccc2c(c1)OCO2,97*,-2,1.2
O=c1c2cnn(-c3ccccc3)c2nc(-c2ccco2)n1-c1ccccc1,35*,4,1.2
COC(=O)[C@@]1(Cc2ccc(F)cc2)[C@H]2c3cc(C(=O)N4CCCC4)n(Cc4ccc(C)o4)c3C[C@H]2CN1C(=O)c1ccccc1,x,x,1.1
NC(N)=NNC(=O)C(=O)O,x,-9,x
CC(NS(C)(=O)=O)C(c1cccs1)N1CCN(C)CC1 (stereo not given),17,9,1.1
CCCN(CC1CC1)S(=O)(=O)c1ccc(-n2cnnn2)c(OC)c1,11,8,1.2
O=C(COc1ccc(Cl)cc1Cl)NCc1ccncc1,24,1,1.1
Cc1ccc(-c2nc3nc4ccccc4nc3n2Cc2ccco2)cc1,6,64*,1.3
Cc1cnc(C(=O)NCCc2ccc(S(=O)(=O)NC(=O)NC3CCCCC3)cc2)cn1,84*,5,1.2
CSCCC1(C(=O)O)NC(c2ccccc2O)C2C(=O)N(C(C)C)C(=O)C21 (stereo not given),15,1,1.2
c1ccc(-c2nc(NCC3CCCO3)c3oc4ccccc4c3n2)cc1 (stereo not given),80*,10,1.9
O=C(CCN1CCCCC1)N1CCc2c([nH]c3ccccc23)[C@H]1c1cccnc1,x,-8,x
O=c1oc(-c2ccco2)nc2ccccc12,8,-6,x
N#Cc1c(/N=C/c2cccs2)sc2c1CCCCC2,14,6,0.3
Cc1ccccc1OCC(=O)N/N=C/c1ccco1,45*,-6,1.2
CNCc1ccccc1Sc1cccc(O)c1,19,x,x
COC(=O)[C@]1(C)CCC(c2ccc(C)cc2)=C(CC(=O)O)C1,x,5,x
Cc1cc(C(=O)NP(=O)(N2CCOCC2)N2CCOCC2)c(C)n1-c1ccc(N(C)C)cc1,18,x,x
Nc1ccc(N=Nc2ccc(-c3ccc(O)cc3)cc2)c2ccc(S(=O)(=O)O)cc12,x,17,x
CN1/C(=C\C=Nc2cc(S(=O)(=O)N3CCOCC3)ccc2N2CCOCC2)C(C)(C)c2ccccc21,17,x,x
CC(C)CSc1nnc(N)s1,6,12,1.1
CCN(CC)c1ccc(/C=N/OC(C)C(=O)Nc2ccc(C)cc2)cc1 (stereo not given),8,x,x
CC1=NC(=O)C(N=Nc2cccc(O)c2)N1c1ccccc1 (stereo not given),7,-14,2*
COc1cccc(C(=O)N/N=c2\sc3ccccc3n2C)c1,26*,x,x
SMILES,Measles CPE,Smad3 inh,MT1-MMP txn act
CC(=O)c1nc(N2C(=O)CC(Cc3cc(C)cc(C)c3)C2=O)sc1C (stereo not given),26,x,x
Cc1cccc2sc(NNC(=O)c3ccc(S(=O)(=O)N4CCCC(C)C4)cc3)nc12 (stereo not given),3,x,x
COC(=O)c1cc(-c2ccc3ccccc3c2)[nH]c(=O)c1C#N,x,4,x
CC(C)CN=C(N)N=C(N)N,x,4,x
NCCC[C@@H](N)C(=O)O,x,3,x
COc1cccc2cc(C(=O)N3C(C)CCCC3C)c(=O)oc12 (stereo not given),19*,11,1.3
Cc1nn(C(C)C(=O)N2CCc3ccccc32)c(C)c1[N+](=O)[O-] (stereo not given),5,x,x
COCCN=C1OC(=O)N2C(=O)C3=C4[C@@H](C[C@H]5C(=O)N(CC(=O)OC)C(=O)[C@H]5[C@H]4[C@@]12Cc1ccccc1)[C@H]1C(=O)N(CC(=O)OC)C(=O)[C@H]1[C@H]3C,x,x,1.2
COC(=O)c1ccccc1NC(=S)NC(=O)c1cccc2ccccc12,59*,x,x
CC1(C)N=C(N)N=C(N)N1c1cccc(OCc2cccc([N+](=O)[O-])c2)c1,x,33,x
CN(CCOc1ccc(-c2ccn(S(=O)(=O)c3cccc4ccccc34)n2)cc1)c1ccccn1,44*,x,x
COc1ccc(N2CCN(C(=O)CN(C)S(=O)(=O)c3cnc[nH]3)CC2)cc1,12,x,1.2
Cn1ncc2c(Cl)ncnc21,x,-1,x
O=c1cc(N2CCCCC2)c(-c2ccccc2)nn1Cc1ccc(Cl)cc1Cl,43*,x,x
CC(C)CN(C(=O)c1cc2ccccc2o1)c1c(N)n(CC(C)C)c(=O)[nH]c1=O,13,x,x
OC1c2ccccc2-c2nc3ccccc3cc21 (stereo not given),x,x,1
CN(C)S(=O)(=O)c1ccc(S(=O)(=O)N2CCN(CCC#N)CC2)cc1,15,5,1
